Results with a measured potency or affinity are listed apart. Active and inactive are the calls of the source. The rule behind the calls is not given here.
Each compound was assayed on Drosophila melanogaster bursicon receptor LGR2 (rickets) (assay: blockers of bursicon-stimulated LGR2 cAMP reporter – cell-based, HEK293, CRE-luciferase reporter, cherry pick, set 2, dose response (AID 743343)). Conditions: bursicon-induced cAMP antagonist; series mostly up to 35 µM; activity change, negative = inhibition: at the top concentration.

Activity change, negative = inhibition, inactive:
CC1CCN(C(=O)c2ccc(S(=O)(=O)Cc3cc(F)ccc3F)c([N+](=O)[O-])c2)CC1 -11.8%, COc1ccc(NC(=O)Nc2ccc3c(c2)CC(=O)N([C@@H](C)CO)C[C@@H](C)[C@H](CN(C)Cc2ccncc2)O3)cc1 -21.7%, O=S(=O)(Nc1ccc(O)c2ccccc12)c1ccc(OC(F)(F)F)cc1 -6.14%, C[C@@H]1CN([C@H](C)CO)C(=O)c2c(c3ccccc3n2C)-c2ccccc2CO[C@H]1CN(C)S(=O)(=O)c1cn(C)cn1 -10.5%, COCC(=O)N[C@@H]1CC[C@@H](CC(=O)NCc2ccccc2OC)O[C@@H]1CO -6.96%, O=C(Cc1ccccc1Cl)Nc1cccnc1 10.2%, Cc1ccc(-n2cc(CN(C)Cc3nccn3C)c(-c3cccc(C)c3)n2)cc1 -21.1%, Cc1ccc(NC(=O)c2ncn(CC(=O)N3CCN(c4ccccn4)CC3)n2)cc1C 9.09%, CCOC(=O)c1c(C)n(C)c2ccc(OCC(O)CNCCc3ccccc3)cc12 (centres undefined) -8.99%, COc1ccc(-c2nc(N)n(C(=O)c3cccs3)n2)cc1 -18.4%, COc1ccccc1CNS(=O)(=O)c1ccc(N2CCCC2)cc1Br 10.3%, O=C(Cn1ncc(Cl)c(Cl)c1=O)N1CCOCC1 7.73%, O=[N+]([O-])c1cc(S(=O)(=O)N2CCCCCC2)ccc1Cl 49.2%, C[C@H](CO)N1C[C@H](C)[C@H](CN(C)C(=O)CN2CCOCC2)Oc2ncc(C#CCN(C)C)cc2C1=O -8.3%, CC(C)N(C(=O)COC(=O)c1ccccc1C(=O)c1ccc(Cl)c([N+](=O)[O-])c1)C(C)C 47% [at 16 µM], C[C@@H]1CN([C@H](C)CO)C(=O)Cc2cc(NC(=O)Nc3ccc(F)cc3)ccc2O[C@@H]1CN(C)CC1CCCCC1 -12.7%, COc1ccccc1C=NNC(=O)c1ccncc1 17%, COc1ccccc1CN(C)C[C@@H]1OCc2cnnn2CCCC(=O)N([C@H](C)CO)C[C@H]1C 24.4%, COc1ccc2[nH]c3c(c2c1)CCN1C(=O)N([C@@H](C)C(=O)NCc2ccc(C)cc2)C(=O)[C@]31C 15.9%, COc1cc(NC2CCCCC2O)c2nc(-c3ccc(Cl)cc3)ccc2c1 (centres undefined) 24.1%, COc1ccc(-c2noc(CCC(=O)N3CCN(c4ccc(Cl)cc4)CC3)n2)cc1 33.7%, O=C(C[C@H]1CC[C@H](NS(=O)(=O)c2cccc(F)c2)[C@@H](CO)O1)N1CCCCC1 -35.1%, Cn1c(=O)c2cc(NC(=O)NCc3ccccc3)ccc2n1C/C=C/c1ccccc1 0.394%, CC(C)c1ccc(NC(=O)N2CCN(S(=O)(=O)c3ccccc3)CC2)cc1 7.94%
